# Hits are enriched below; roughly 14% of the tested compounds scored in any of these assays.
# HCMV inh: qHTS Assay for inhibitors of the human cytomegalovirus (HCMV); activity change, negative = inhibition, % at 57.5 µM; HFF cells, HCMV-luciferase reporter, 72 h; hits give low values; 4.5% of 410,000 active; AID 1259415, 2018; in the data active means activity change below about -60%; inconclusive means no clear call, values can overlap the other calls; inactive means above about -39%
#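 Two-dose cell screen: HFF monolayers treated with compounds and infected with luciferase-expressing HCMV at 1 PFU/cell, 72 h at 37C, then lysed for luciferase measurement.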
# Sm TGR block: qHTS Assay for the Inhibitors of Schistosoma Mansoni Peroxiredoxins | Schistosoma mansoni thioredoxin glutathione reductase (TGR), Q962Y6 | purified TGR, DTNB reduction, TNB absorbance 405 nm | Potency, µM (doses to about 114 µM), inactives show at the top dose activity change, negative = inhibition, most hits filed as inhibitors | 3% of 360,000 active | AID 485364, 2010; further: potency means the concentration at half of the fitted maximal effect; nearly all actives have a fitted effect of over 60% in size
#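 First, TGR (20 nM dispensed) and NADPH were mixed with compound. Second, a 15 min room-temperature incubation followed. Third, further NADPH and then DTNB were added to start the reaction. Finally, TNB absorbance was monitored kinetically.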
# Pf growth 48h: Primary qHTS for delayed death inhibitors of the malarial parasite plastid, 48 hour incubation. 5.9% of 310,000 active. P. falciparum luciferase growth in erythrocytes, 48 h. Potency, µM (doses to about 28.7 µM), for the others: at the highest dose activity change, negative = inhibition, hits mostly inhibitors; further: potency means the concentration at half of the fitted maximal effect
#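 Parasite viability was followed by luminescence of a genomically integrated firefly luciferase. Cultures held 0.1% parasitemia at 2% hematocrit (final), incubated under 5% CO2 at 37 C.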
# Giardia FBPA inh: qHTS Assay for Inhibitors of Fructose-1,6-bisphosphate Aldolase from Giardia Lamblia; A8B2U2; purified Giardia FBPA; Potency, µM (highest dose often 59.6 µM), for inactives: at the top dose activity, negative = inhibition, hits mostly inhibitors; 0.71% of 290,000 active; further: potency means the concentration at half of the fitted maximal effect; nearly all actives have a fitted effect of over 55% in size
# Target sequence (A8B2U2 whole entry, looked up): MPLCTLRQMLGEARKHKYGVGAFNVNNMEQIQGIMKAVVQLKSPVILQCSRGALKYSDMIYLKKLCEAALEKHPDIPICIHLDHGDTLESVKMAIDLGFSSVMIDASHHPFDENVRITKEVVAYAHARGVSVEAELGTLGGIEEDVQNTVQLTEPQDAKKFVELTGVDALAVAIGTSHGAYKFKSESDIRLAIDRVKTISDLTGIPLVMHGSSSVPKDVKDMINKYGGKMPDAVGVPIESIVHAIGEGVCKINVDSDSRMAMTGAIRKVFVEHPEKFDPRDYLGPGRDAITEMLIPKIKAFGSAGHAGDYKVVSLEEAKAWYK
#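 40 nM FBPA preincubated 10 min at RT with compound (up to 57.5 uM final), then substrate plus GAPDH/TPI/NAD/arsenate coupling and diaphorase/resazurin added. Fluorescence read after 20 min at RT, 525/598 nm.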
# Pf growth 96h: Primary qHTS for delayed death inhibitors of the malarial parasite plastid, 96 hour incubation. Potency, µM (series often up to 28.7 µM), without a hit: at the top dose activity change, negative = inhibition, usual class: inhibitors. 6.9% of 320,000 active. P. falciparum luciferase reporter growth, 96 h; further: potency means the concentration at half of the fitted maximal effect
#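 Delayed-death screen, second-generation endpoint: infected erythrocytes, 2% hematocrit, 0.05% parasitemia final; 96 hours at 37 C, 5% CO2; luciferase detection reagent; luminescence decrease equals reduced growth.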
# * marks the source's active call; other numbers are inactive results; i = inactive; u = inconclusive; x = no result given. Unless noted, the call rests on the fitted dose curve; in most records, active means well fitted curve in the direction sought with a large enough effect; inconclusive means small, poorly fitted or top-dose-only effect, or another doubt; inactive means no such curve, though single readings can be large; an effect the other way counts as inactive or inconclusive. On the % scale 0 is the no-effect control and ±100 the full control effect.
SMILES,HCMV inh,Sm TGR block,Pf growth 48h,Giardia FBPA inh,Pf growth 96h
O=C(Nc1ccc(Cl)cc1)OCC12COCN1COC2,5,x,x,x,x
OC(c1ccccc1)(c1ccccc1)C1CCN(CCCOc2ccc(C(F)(F)F)cc2)CC1,-81*,x,x,x,x
Cc1cc(C)cc(C(=O)NC(=S)Nc2cccnc2)c1,-14,u,2%,x,22%
COc1ccc(C(=O)C(=O)N2CCN(c3ccccc3F)CC2)cc1,-68*,x,x,x,x
CCC(C(=O)NC1CCCCC1)n1c(SCc2ccccc2F)nc2ccncc21 (centres undefined),-10,3%,-10%,0%,8.3µM*
CCOc1ccc(NCc2cccn2-c2nnc(N3CCC(C(=O)NCc4cccc(OC)c4)CC3)s2)cc1,-84*,10%,x,x,x
Cc1ccc(C2C(=O)N(C3CCCCCC3)CC(=O)N2C(C)C)cc1 (centres undefined),u,16%,x,x,x
CCCN1C(=O)C[C@H](S(=O)(=O)c2ccccc2)[C@H]1c1ccccc1OC,-9,x,x,x,x
CCOC(=O)[C@]12Cc3cc(Cl)ccc3[C@H]1N(C1CCCCC1)C(=O)c1cc(OC)ccc12,-104*,x,x,x,x
O=C(NC1CCCCC1)NC1CCCCC1,x,x,x,0%,x
CN(CC(=O)NCCc1ccccc1)S(=O)(=O)c1cccc2nsnc12,-19,0%,-14%,-3%,8.3µM*
Cc1nc2ccc(NC(=O)c3cc(S(=O)(=O)N4CCOCC4)ccc3C)cc2s1,-10,-19%,x,-2%,9.3µM*
Cn1ncc2c(N3CCN(c4ccc(Cl)c(Cl)c4)CC3)ncnc21,-27,-1%,9.3µM*,8%,u
O=C(CCS(=O)(=O)c1nc(-c2cccs2)cc(C(F)(F)F)n1)Nc1ccc(F)c(Cl)c1,-99*,-28%,x,x,x
Cc1ccc(C)c(N2CCN(S(=O)(=O)c3ccc4c(c3)NC(=O)CC(=O)N4)CC2)c1,-19,-4%,3%,13%,-12%
COc1ccccc1Nc1cc(C)nc(Nc2ccccc2OC)n1,-29,-2%,u,x,10µM*
CCOc1cccc(C2C(C#N)=C(N)Oc3cc(C)oc(=O)c32)c1OCC (centres undefined),4,0%,u,1%,u
FC(F)(F)COc1nc(N2CCOCC2)nc(N(c2ccccc2)c2ccccc2)n1,-86*,3%,3.3µM*,1%,24%
O=C(C1CCCN(c2ncnc3c2nc2n3CCCCC2)C1)N1CCN(c2cccc(Cl)c2)CC1 (centres undefined),-29,-6%,13µM*,-1%,u
COc1ccc(CN2CCCCCC2)cc1,-2,18%,u,-21%,u
COc1ccc(CC(=O)NNC(=O)c2cc(C)oc2C)cc1OC,3,-2%,-3%,x,1%
CCN1/C(=C/C=C/c2oc3ccc(-c4ccccc4)cc3[n+]2CC)Oc2ccc(-c3ccccc3)cc21,-97*,40µM*,0.93µM*,10%,-22%
CCOC(=O)N1CCN(C(=O)C[C@@H]2C[C@@]3(C(=O)OCC)CCCC=C3N(Cc3ccccc3)C2=O)CC1,-1,x,x,x,x
CN1CCN(c2ccc(C(F)(F)F)cc2NC(=O)Nc2ccccc2)CC1,-25,14%,x,9%,1.5µM*
CCC(=O)C1=C(c2cccc([N+](=O)[O-])c2)N(C(=O)CC)n2c(nnc2C2CCCCC2)S1,-99*,22%,x,x,x
SMILES,HCMV inh,Sm TGR block,Pf growth 48h,Giardia FBPA inh,Pf growth 96h
CCOC(=O)c1ccc(N2C(=O)c3n[nH]c(-c4cccs4)c3C2c2ccc(OCC)cc2)cc1 (centres undefined),-105*,5%,x,x,x
CN(C)C(=O)c1ccc(NC(=O)c2cccc(S(=O)(=O)N3CCCCCC3)c2)cc1,u,7%,u,x,5.2µM*
COc1ccccc1CNS(=O)(=O)c1cc(C(=O)NCC2CCCO2)c(Cl)cc1Cl (centres undefined),5,x,x,x,x
COc1ccc(OC)c(C2C(C#N)=C(N)Oc3c2c(C)nn3-c2ccc(C)cc2)c1 (centres undefined),1,-5%,3%,6%,21%
COC(=O)[C@@H]1C[C@@]2(O)[C@@H](O)[C@@H](O)[C@@H](O)C[C@H]2N1Cc1cc(F)ccc1F,x,x,x,-12%,x
N#Cc1cc([N+](=O)[O-])c(-n2nnc3ccccc32)c([N+](=O)[O-])c1,x,14µM*,74%,1%,134%
Clc1cccc(-n2ncc3c(N4CCCCCC4)ncnc32)c1,u,8%,x,x,x
COc1ccccc1NC(=O)C1=C(C)NC(SCC(=O)Nc2ccc(C(=O)O)cc2)=C(C#N)C1c1cccs1 (centres undefined),-4,45µM*,u,-5%,u
Cc1ccc2c(c1)c(=O)c(S(=O)(=O)c1ccc(C)c(C)c1)cn2CC(=O)Nc1ccccc1,15,1%,x,x,x
CN(C)CCn1cnc2c(c1=N)C(c1ccccc1)c1ccc3ccccc3c1O2 (centres undefined),-98*,-10%,5.2µM*,4%,5.2µM*
Cc1cc2nc(-c3ccc(OCc4ccccc4)cc3)cc(C(F)(F)F)n2n1,-6,0%,x,x,x
O=C(O)Cn1c(=O)c(-c2ccccc2)nc2ccccc21,6,-1%,13%,8%,7.4µM*
COc1ccc(Cl)cc1C(=O)Nc1ccc2nc(Nc3cccc(Cl)c3)cc(C)c2c1,u,-2%,x,x,x
CC1CCC(NC(=O)CN2CCN(S(=O)(=O)c3ccc(Br)s3)CC2)CC1 (centres undefined),-18,x,x,x,x
O=C(O)c1sc2ncccc2c1OCc1ccccc1,-17,x,-11%,22%,10%
Cc1cc(C(=O)NC2CCCN(Cc3ccc(Cl)cc3)C2)c(C)o1 (centres undefined),39,-37%,10µM*,x,u
Cc1ccc(S(=O)(=O)N(C)C)cc1-n1c(SCC(=O)Nc2ccc(F)cc2)nc2ccccc2c1=O,-19,u,9.3µM*,1%,9.3µM*
O=C(O)CSC1CC(=O)N(c2ccc(Br)cc2)C1=O (centres undefined),15,45µM*,-8%,7%,-3%
C=C(C)CNC(=S)Nc1cccc(S(=O)(=O)NC2=NCCC2)c1,-34,56µM*,12%,-3%,15%
Cc1ccc(S(=O)(=O)[N-]c2nc3ccccc3nc2-n2cc[n+](Cc3ccccc3)c2)cc1,128,-36%,4.1µM*,u,1.5µM*
O=C(Cn1cc(S(=O)(=O)N2CCCC2)c(S(=O)(=O)N2CCCC2)c1)NCc1ccco1,-33,u,u,x,u
O=C(Oc1ccccc1)N1CCC2(CC1)CCN(c1ccccn1)CC2,x,x,x,-17%,x
CC1(C(=O)O)C2CCC(O2)C1(C)C(=O)O (centres undefined),x,x,x,-5%,x
CCOc1ccc(-c2nonc2NC(=O)c2oc3ccc(Br)cc3c2C)cc1,-96*,7%,x,x,x

# Screening data (PubChem)
